From PubChem BioAssay come the findings set out here.

Calls of active or inactive are those of the source.

Assay [1] is described as follows: binders of probe aFSTL3 on microarray, primary screen, stem cell growth factor project, biochemical, small-molecule microarray, fluorescence 635/667 (AID 1064).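 Further: measures binding of the biotinylated anti-FSTL3 antibody to printed compounds.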 The settings on record: higher = more signal.
Assay [2] is described as follows: binders from COS7 lysate, DM2A8 probe, primary screen, torsin A project, cell lysate, small-molecule microarray, fluorescence 635/667 (AID 1065). The settings on record: higher = more signal, COS7 lysate expressing mutant human TOR1A.
The nature of assay [3]: binders of probe aFGF2 on microarray, primary screen, stem cell growth factor project, biochemical, small-molecule microarray, fluorescence 635/667 (AID 1067).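 Further: measures binding of biotinylated aFGF2 protein to printed compounds on slides; z-score merges feature fluorescence and signal-to-noise across triplicate slides.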 The note with it: higher = more signal.
Assay [4] is described as follows: binders of probe aFGF10 on microarray, primary screen, stem cell growth factor project, biochemical, small-molecule microarray, fluorescence 635/667 (AID 1071).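 Further: score merges 667 nm spot intensity and signal to noise from triplicate slides.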 The note with it: higher = more signal.
The target of assay [5] is Neurogenic locus notch homolog protein 2 (Homo sapiens) (UniProt Q04721). Put plainly: Notch2 binders on small-molecule microarrays, primary screen, biochemical, small-molecule microarray, 635 nm fluorescence, stem cell growth factors (AID 1073). The settings on record: Notch2 binding, higher = more signal.
For assay [6], the target named is Pro-neuregulin-1, membrane-bound isoform (Homo sapiens) (UniProt Q02297). As to the kind of experiment: NRG1 binders on small-molecule microarrays, primary screen, psychiatric disease protein project, biochemical, small-molecule microarray, fluorescence 635/667 (AID 1075).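 Further: score combines 667 nm spot fluorescence with signal to noise.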 The note with it: NRG1 binding, 635 nm fluorescence, higher = more signal.
For assay [7], the system named is Neuregulin-1 EGF-like domain. As to the kind of experiment: binders of neuregulin-1 EGF-like domain, primary screen, biochemical, small-molecule microarray, 635 nm fluorescence (AID 1081).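 Further: binding of the protein to compounds printed on small-molecule microarray slides.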 The settings on record: small-molecule microarray binding, higher = more signal.
Assay [8] in a line: FRG1 promoter luciferase signal modulators, primary screen, FRG1 inhibition for FSHD, cell-based, C2C12 myotubes, firefly/Renilla luciferase, luminescence (AID 1084). The note with it: higher = more signal, called active from +8 up or from −8 down.
A short description of assay [9]: binders of probe aFST on microarray, primary screen, stem cell growth factor project, biochemical, small-molecule microarray, fluorescence 635/667 (AID 1086).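 Further: score merges 667 nm fluorescence with signal-to-noise of each printed compound spot.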 The settings on record: higher = more signal.
Assay [10] in a line: binders of probe aHhip on microarray, primary screen, stem cell growth factor project, biochemical, small-molecule microarray, fluorescence 635/667 (AID 1087).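 Further: score merges spot fluorescence at 667nm with spot signal to noise ratio.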 The settings on record: higher = more signal.

Pro-neuregulin-1, membrane-bound isoform (Homo sapiens), sequence (Q02297 whole entry, looked up, the tested form may be a part, canonical isoform): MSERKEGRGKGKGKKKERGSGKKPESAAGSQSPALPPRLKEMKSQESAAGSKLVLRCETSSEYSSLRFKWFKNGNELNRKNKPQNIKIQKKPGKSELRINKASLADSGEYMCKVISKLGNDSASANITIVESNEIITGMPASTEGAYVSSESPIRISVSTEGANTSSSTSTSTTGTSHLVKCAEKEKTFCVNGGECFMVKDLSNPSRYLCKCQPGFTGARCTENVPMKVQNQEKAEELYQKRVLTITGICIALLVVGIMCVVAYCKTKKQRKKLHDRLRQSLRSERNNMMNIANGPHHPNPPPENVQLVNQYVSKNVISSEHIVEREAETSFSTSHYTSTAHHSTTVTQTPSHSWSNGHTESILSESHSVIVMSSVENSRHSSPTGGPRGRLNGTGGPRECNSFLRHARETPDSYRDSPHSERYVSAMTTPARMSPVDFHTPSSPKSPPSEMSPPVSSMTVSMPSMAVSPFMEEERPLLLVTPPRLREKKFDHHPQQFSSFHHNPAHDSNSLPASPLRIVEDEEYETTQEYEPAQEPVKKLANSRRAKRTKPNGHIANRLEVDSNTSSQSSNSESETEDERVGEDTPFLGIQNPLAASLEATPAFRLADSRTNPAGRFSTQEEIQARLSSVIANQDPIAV
Neurogenic locus notch homolog protein 2 (Homo sapiens), sequence (Q04721 whole entry, looked up, canonical isoform): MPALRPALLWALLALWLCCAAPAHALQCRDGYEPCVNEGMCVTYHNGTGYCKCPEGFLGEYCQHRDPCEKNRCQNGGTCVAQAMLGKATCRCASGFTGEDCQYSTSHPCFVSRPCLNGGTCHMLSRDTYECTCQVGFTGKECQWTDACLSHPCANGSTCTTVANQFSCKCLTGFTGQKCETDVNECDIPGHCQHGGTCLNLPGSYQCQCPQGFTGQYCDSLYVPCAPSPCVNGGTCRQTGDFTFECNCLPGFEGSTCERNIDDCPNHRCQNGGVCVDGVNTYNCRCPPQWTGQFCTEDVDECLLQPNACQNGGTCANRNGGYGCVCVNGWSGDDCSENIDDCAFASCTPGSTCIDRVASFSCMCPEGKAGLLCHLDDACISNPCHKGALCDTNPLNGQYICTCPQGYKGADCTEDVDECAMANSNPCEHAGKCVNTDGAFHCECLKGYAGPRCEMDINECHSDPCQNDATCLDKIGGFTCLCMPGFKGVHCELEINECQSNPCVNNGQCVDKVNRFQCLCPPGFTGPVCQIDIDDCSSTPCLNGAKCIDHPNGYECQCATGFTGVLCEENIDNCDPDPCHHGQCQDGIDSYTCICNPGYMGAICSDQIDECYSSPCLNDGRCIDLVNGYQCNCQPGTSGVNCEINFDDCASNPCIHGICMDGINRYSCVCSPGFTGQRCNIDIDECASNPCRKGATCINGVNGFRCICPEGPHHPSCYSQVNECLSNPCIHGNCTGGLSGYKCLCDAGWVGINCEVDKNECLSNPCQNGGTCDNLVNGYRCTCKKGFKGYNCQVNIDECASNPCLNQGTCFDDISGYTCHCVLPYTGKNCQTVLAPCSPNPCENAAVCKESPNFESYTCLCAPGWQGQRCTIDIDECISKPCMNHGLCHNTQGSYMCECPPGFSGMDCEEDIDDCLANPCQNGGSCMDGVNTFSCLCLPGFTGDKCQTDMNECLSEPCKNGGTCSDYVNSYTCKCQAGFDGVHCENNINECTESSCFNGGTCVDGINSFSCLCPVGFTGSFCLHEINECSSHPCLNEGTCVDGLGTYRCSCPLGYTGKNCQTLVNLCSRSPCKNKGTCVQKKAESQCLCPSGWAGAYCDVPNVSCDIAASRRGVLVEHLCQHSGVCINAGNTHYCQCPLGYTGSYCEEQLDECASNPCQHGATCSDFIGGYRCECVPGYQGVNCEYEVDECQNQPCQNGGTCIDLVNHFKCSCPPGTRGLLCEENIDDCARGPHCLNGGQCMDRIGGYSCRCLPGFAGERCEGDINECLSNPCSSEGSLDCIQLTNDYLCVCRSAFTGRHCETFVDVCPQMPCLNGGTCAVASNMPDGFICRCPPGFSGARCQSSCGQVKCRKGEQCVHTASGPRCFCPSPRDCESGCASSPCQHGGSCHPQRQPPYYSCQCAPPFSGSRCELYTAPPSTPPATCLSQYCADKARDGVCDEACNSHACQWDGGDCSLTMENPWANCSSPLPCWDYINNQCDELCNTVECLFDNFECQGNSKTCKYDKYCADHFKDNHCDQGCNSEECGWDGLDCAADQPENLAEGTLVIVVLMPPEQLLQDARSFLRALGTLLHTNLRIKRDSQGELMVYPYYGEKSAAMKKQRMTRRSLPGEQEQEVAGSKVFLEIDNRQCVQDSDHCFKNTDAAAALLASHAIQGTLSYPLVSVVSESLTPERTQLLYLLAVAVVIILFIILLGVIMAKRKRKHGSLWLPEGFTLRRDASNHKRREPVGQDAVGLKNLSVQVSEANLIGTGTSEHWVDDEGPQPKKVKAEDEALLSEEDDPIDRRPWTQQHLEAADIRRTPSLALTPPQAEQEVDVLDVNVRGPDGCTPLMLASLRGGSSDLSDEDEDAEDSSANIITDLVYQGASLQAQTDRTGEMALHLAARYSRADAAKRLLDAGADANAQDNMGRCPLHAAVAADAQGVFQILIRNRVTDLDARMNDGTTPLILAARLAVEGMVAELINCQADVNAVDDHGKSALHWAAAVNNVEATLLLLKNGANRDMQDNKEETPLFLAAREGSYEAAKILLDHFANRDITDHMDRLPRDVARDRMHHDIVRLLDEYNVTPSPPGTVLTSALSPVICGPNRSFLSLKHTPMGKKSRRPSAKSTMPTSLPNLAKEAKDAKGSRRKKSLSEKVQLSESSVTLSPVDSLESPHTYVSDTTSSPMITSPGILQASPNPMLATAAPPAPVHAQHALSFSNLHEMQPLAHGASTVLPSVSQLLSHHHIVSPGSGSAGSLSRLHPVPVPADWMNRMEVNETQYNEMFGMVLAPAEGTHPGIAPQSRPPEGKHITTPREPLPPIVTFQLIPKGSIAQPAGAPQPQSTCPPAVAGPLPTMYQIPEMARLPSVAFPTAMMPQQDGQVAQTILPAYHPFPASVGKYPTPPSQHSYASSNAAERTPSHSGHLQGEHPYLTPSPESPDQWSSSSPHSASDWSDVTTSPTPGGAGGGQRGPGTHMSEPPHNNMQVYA

For `COc1ccc(O[C@H]2C=C[C@@H](c3ccccc3)O[C@@H]2COC(=O)CCC(C)=NOC(C)CN2CCCc3nc(C)c(C)cc32)cc1` (stereo not given in full), the composite z-score in assay [1] was -0.451; in assay [2], -0.395; in assay [3], -0.062; in assay [4] it was 0.623; in [5], 0.571; in [6] it was 0.858. In addition, the composite z-score was 0.967 in assay [7], 0.506 in assay [9] and -0.199 in assay [10]. Also, the z-score in assay [8] was -0.863 (inactive).
Consider `CO[C@H]1COC(=O)CCC[C@@H](C)[C@H](OC)COC(=O)[C@@H]2CCCN2C(=O)CC=C[C@@H]1C`, for which the composite z-score in assay [1] is -0.442; in [2], 2.09; in [3], -0.294; in [4] it was -0.142; in assay [5] it was -0.164; in assay [6], -0.508. Moreover, the composite z-score in assay [7] was 0.505; in [9], -0.194; in [10] it was 0.113. Besides, in assay [8], the z-score is 0.362 (inactive).
As for `CC(CCN1CCc2nc(-c3ccccc3)c(-c3ccccc3)cc2C1)=NOC[C@@H](O)COCc1ccco1`, the composite z-score is -0.278 in assay [1]; 0.424 in [2]; -0.0598 in [3]; 0.111 in [4]; 0.303 in assay [5]; 0.268 in assay [6]. The composite z-score was 0.792 in [7], -0.0187 in assay [9] and -0.261 in assay [10]. Moreover, the z-score in [8] was 0.515 (inactive).
Turning to `CC(=O)Nc1ccc([C@@H]2N[C@H](C(=O)O)CC[C@H]2C)cc1`, the composite z-score in assay [1] was -0.508; in assay [2], 0.301; in [3], -0.135; in assay [4] it was 0.426; in [5], 0.785; in assay [6], 0.0589. The composite z-score in assay [7] was 0.151; in [9], 0.296; in assay [10], -0.0618. Moreover, the z-score in assay [8] was 0.564 (inactive).
Turning to `CC=CC1=C(CO)C(=O)[C@@H]2O[C@@H]2C1=O`, the composite z-score is -0.538 in [1]; -0.45 in [2]; -0.093 in [3]; 0.0736 in [4]; -0.126 in assay [5]; -0.719 in assay [6]. Moreover, the results for the composite z-score in assay [7], in [9] and in assay [10] were 0.687, -0.212 and -0.0994, respectively. In addition, in assay [8], the z-score is -0.078 (inactive).
On to `CCOC(=O)[C@H](CC(C)C)NC(=O)CCC1CC(OC(=O)NCc2cccc3ccccc23)CC2(CCCC(COC(=O)NCC3CCCCC3)O2)O1` (stereo not given in full), for which the composite z-score in assay [1] was -0.338; in [2] it was 0.194; in assay [3] it was -0.0744; in [4] it was 0.54; in [5] it was 0.763; in [6], 0.589. For the same molecule, the composite z-score was found to be 0.907 in assay [7], 0.615 in assay [9] and 0.0623 in [10]. Besides, the z-score in [8] is 0.791 (inactive).
Turning to `C=CC[C@@H]1C=C[C@H](ON=C(C)CCC(=O)OC[C@H]2O[C@H](C#Cc3ccccc3)C=C[C@@H]2Oc2ccc(C)cc2)[C@@H](CO)O1`, the composite z-score in assay [1] is -0.566; in assay [2] it was 0.692; in assay [3] it was 0.0624; in assay [4], 0.782; in assay [5] it was 1.12; in [6], 0.661. The composite z-score in assay [7] is 0.984; in assay [9], 0.203; in assay [10], 0.0373. In addition, in assay [8], the z-score is -0.349 (inactive).
As to `COC(=O)[C@H](C)NC(=O)CCC1CC(OC(=O)NCc2ccc3c(c2)OCO3)CC2(CCCC(COC(=O)NCC3CCCCC3)O2)O1` (stereo not given in full), the composite z-score was -0.632 in assay [1]; 0.0369 in assay [2]; -0.0158 in assay [3]; 0.847 in assay [4]; 1.08 in [5]; 0.586 in assay [6]. Moreover, the composite z-score in assay [7] came to 1.18; in assay [9], 0.315; in [10] it was 0.231. Further, the z-score in assay [8] is 0.0762 (inactive).
`CCCNC(=O)OC[C@H]1O[C@H](c2ccccc2)C=C[C@@H]1Oc1ccc(OC)cc1`: the composite z-score in assay [1] is -0.428; in assay [2], 0.273; in assay [3], 0.0299; in assay [4] it was 0.594; in assay [5], 0.344; in [6], -0.327. Further, the composite z-score in assay [7] is -0.0407; in assay [9] it was -0.246; in assay [10], -0.0994. Also, the z-score in [8] was -0.0983 (inactive).
On to `CCOC(=O)[C@H](Cc1ccccc1)NC(=O)CCC1CC(OC(=O)NCc2cccc3ccccc23)CC2(CCCC(COC(=O)NCCC(C)C)O2)O1` (stereo not given in full), for which the composite z-score is -0.499 in assay [1]; 0.283 in [2]; -0.0895 in assay [3]; 0.0687 in assay [4]; -0.756 in assay [5]; -0.348 in assay [6]. Further, the composite z-score in assay [7] was 0.751; in assay [9] it was -0.219; in assay [10], -0.0994. In assay [8], the z-score is 1.41 (inactive).
Turning to `C#CCCCON=C1C[C@@H](O)[C@@H](O)[C@@H]2[C@@H]3C(=O)N(CCC(=O)OCC)C(=O)[C@@H]3CC[C@H]12`, the composite z-score is -0.467 in assay [1]; 0.294 in assay [2]; -0.0502 in assay [3]; 0.481 in [4]; 0.872 in assay [5]; 0.64 in assay [6]. The composite z-score is 0.685 in assay [7], 0.593 in [9] and -0.0994 in [10]. Besides, the z-score in assay [8] is -1.41 (inactive).
`CC(C)=CCCC(C)=CCON=C1C[C@@H](O)[C@@H](O)[C@@H]2[C@@H]3C(=O)N(c4ccc(F)cc4F)C(=O)[C@@H]3CC[C@@H]12`: the composite z-score in assay [1] is -0.245; in assay [2] it was 0.87; in [3] it was -0.116; in assay [4] it was 0.546; in assay [5], -0.205; in assay [6] it was 0.895. Besides, the values for the composite z-score in [7], in assay [9] and in assay [10] were 0.314, 0.356 and 0.0505, respectively. Further, the z-score in assay [8] was 0.656 (inactive).
